Results from PubChem BioAssay AID1619 (SRMLSC, 2009).
Screen size: about 220,000 compounds; about 830 (0.38%) were called active.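 Rule for the calls: active = compound inhibiting the enzyme by more than half at any dose during confirmatory dose-response retesting; inconclusive = strong single-dose inhibitors picked by rank but not retested; inactive = the rest.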 A selection follows. Potency and affinity values are given separately.

These compounds were tested against Leucine aminopeptidase (Plasmodium falciparum (isolate 3D7)) (UniProt Q8IL11) (assay: P. falciparum M17LAP inhibitors, primary screen, biochemical, fluorogenic H-Leu-NHMec substrate, 1536-well (AID 1619;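 note: plate controls were full reaction with DMSO carrier for no effect and no enzyme background for full effect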)). Conditions: recombinant M17LAP, H-Leu-NHMec fluorogenic kinetic assay; at 30 µM; active compounds read high.
Sequence of Leucine aminopeptidase (Plasmodium falciparum (isolate 3D7)) (Q8IL11 whole entry, looked up): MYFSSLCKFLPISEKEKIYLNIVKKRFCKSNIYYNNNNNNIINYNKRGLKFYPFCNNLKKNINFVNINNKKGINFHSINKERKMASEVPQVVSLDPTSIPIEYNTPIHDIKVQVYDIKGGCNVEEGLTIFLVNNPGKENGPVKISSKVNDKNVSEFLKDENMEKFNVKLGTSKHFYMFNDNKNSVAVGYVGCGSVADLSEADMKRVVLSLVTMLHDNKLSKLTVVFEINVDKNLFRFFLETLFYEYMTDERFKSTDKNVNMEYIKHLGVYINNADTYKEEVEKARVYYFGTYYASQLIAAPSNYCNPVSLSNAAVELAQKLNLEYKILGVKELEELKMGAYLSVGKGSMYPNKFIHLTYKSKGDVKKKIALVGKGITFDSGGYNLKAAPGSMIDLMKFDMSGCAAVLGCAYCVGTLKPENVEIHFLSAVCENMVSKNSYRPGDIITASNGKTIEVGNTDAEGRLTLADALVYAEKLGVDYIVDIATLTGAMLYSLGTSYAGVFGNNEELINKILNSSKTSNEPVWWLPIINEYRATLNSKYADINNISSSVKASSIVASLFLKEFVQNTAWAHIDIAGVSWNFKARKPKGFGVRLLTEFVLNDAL

inhibition, inactive:
O=C(CSc1ncn(-c2ccccc2)n1)Nc1ccc2c(c1)OCCO2 27.7%
CC(C)c1nc(SCC(=O)Nc2ccc3c(c2)OCCO3)n[nH]1 20.1%
Cc1csc(SCC(=O)Nc2ccc3c(c2)OCCO3)n1 -1.69%
CCCC(=O)Nc1nnc(SCC(=O)Nc2ccc3c(c2)OCCO3)s1 -3.46%
Cc1cc(=O)[nH]c(SCC(=O)Nc2ccc3c(c2)OCCO3)n1 36.2%
CC(C)C(=O)Nc1nnc(SCC(=O)Nc2ccc3c(c2)OCO3)s1 14.7%
Nc1nc(SCC(=O)Nc2ccc3c(c2)OCO3)n[nH]1 4.7%
CCc1c(C)nc(SCC(=O)Nc2ccc(Br)cc2)[nH]c1=O 19.5%
CCc1nc(SCC(=O)N2CCN(c3ccccc3)CC2)c2c(=O)n(C)c(=O)n(C)c2n1 3.46%
O=C(Nc1ccc(S(=O)(=O)NCc2ccco2)cc1)C1CCCCC1 2.33%
CC(=O)c1sc(NC(=O)CCOc2ccccc2)nc1C -0.71%
CCN1CCN(C(=O)CN(C)S(=O)(=O)c2ccc(Cl)cc2)CC1 -6.75%
CC(C)CNC(=O)C1CCN(c2ccc(S(=O)(=O)N3CCOCC3)cc2)CC1 -3.46%
CSc1nc(Cc2ccccc2)nc2ccccc12 0.06%
COc1ccc2c(c1)c(C(=O)N/N=C/c1cccc(O)c1)c(C)n2C 11.1%
COc1ccc2c(c1)c(C(=O)N/N=C/c1ccc(OC)c(OC)c1)c(C)n2C -4.74%
COCCNC(=O)CN(c1ccccc1OC)S(C)(=O)=O 6.69%
CC(=O)Nc1ccc(NC(=O)/C=C/c2ccccc2)cc1 -5.95%
COc1cccc(OCCCCN2CC(C)OC(C)C2)c1 (centres undefined) 8.69%
CSc1nc2cc(Cl)ccc2s1 -8.15%
O=C1OCCC1Sc1nc2cc(Cl)ccc2s1 (centres undefined) 11.7%
Cc1cc(C(F)(F)F)nc(SCC(=O)NC2CC3CCC2C3)n1 (centres undefined) 4.48%
CC(Nc1ccc(Br)cc1)C(=O)N/N=C/c1ccccc1OCc1ccccc1 (centres undefined) -9.93%
COc1cccc(/C=N/NC(=S)Nc2cccc(C(=O)O)c2)c1O 44.2%
COc1ccc(NC(C)C(=O)N/N=C/c2ccccc2OCc2cccc(Br)c2)cc1 (centres undefined) 3.79%
Cc1ccccc1NC(C)C(=O)N/N=C/c1ccccc1OCc1cccc(Br)c1 (centres undefined) -0.47%
O=C(N/N=C/c1ccncc1)c1ccc(COc2cccc3cccnc23)cc1 8.86%
O=C(N/N=C/c1cccc(O)c1)c1ccc(COc2cccc3cccnc23)cc1 3.53%
CC1(C)CC2CC(C)(CN2/C=C2/CCCCC2=O)C1 (centres undefined) 16.8%
CCC1S/C(=N/N=C/c2ccco2)N(c2ccc(F)cc2)C1=O (centres undefined) 5.93%
O=[N+]([O-])c1cccc2ccc(/C=C/c3ccc(C(F)(F)F)cc3)nc12 5.36%
Cc1cc(N=Cc2c(O)n(-c3ccc(C)c(C)c3)c(=O)c3ccccc23)no1 -34.1%
COc1ccc(OCC(=O)OC(C)CN2CCOCC2)cc1 (centres undefined) 4.55%
COc1cccc(CC(=O)n2nc(N)c3cc4ccc(OC)cc4nc32)c1 -8.98%
O=C(CCC(=O)N1CCN(S(=O)(=O)c2ccc(Cl)cc2)CC1)Nc1ccc2ccccc2c1 -4.1%
CCc1ccc(C2NC(=S)NC3=C2C(=O)CC(C)(C)C3)cc1 (centres undefined) -1.26%
CCOC(=O)c1c(C)[nH]c(C(=O)/C(C#N)=C/c2ccc(OC)c(OC)c2)c1C 9.47%
CC(C)NC(=O)COC(=O)c1ccc(S(=O)(=O)N2CCCC2)cc1 -2.13%
CCCS(=O)(=O)N1CCN(S(=O)(=O)c2ccccc2)CC1 -6.24%
O=C(CCC(=O)N(CC(=O)NC1CCCCC1)c1ccc2c(c1)OCCO2)Nc1ccccn1 9.63%
O=C(CSc1nnc(Nc2ccccc2F)s1)c1cc2ccccc2o1 32.5%
COc1ccc(Nc2nnc(SCC(=O)c3cc4ccccc4o3)s2)cc1 4.36%
O=S(=O)(c1ccccc1)N1CCN(c2nc(-c3cccs3)nc3ccccc23)CC1 4.27%
CC(C)CC(NC(=O)c1cccs1)c1nnc(SCc2ccc(Cl)c(Cl)c2)n1C (centres undefined) 4.91%
C/C=C/C(=O)OCC(=O)Nc1ccc(SC(F)F)cc1 -1.79%
Cc1nn(-c2ccccc2)c(N2CCCC2)c1/C=C1\N=C(c2ccccc2)OC1=O 2.36%
O=C(O)C1CCCCC1C(=O)Nc1ccccc1Cl (centres undefined) 43.9%
Cc1ccc(F)c(NC(=O)C2CCCCC2C(=O)O)c1 (centres undefined) 4.08%
O=C(O)C1CC=CCC1C(=O)Nc1ccccc1C(=O)N1CCN(c2ccc(Cl)cc2)CC1 (centres undefined) 56.6%
Cc1ccc(Cl)cc1NC(=O)C1CCCCC1C(=O)O (centres undefined) 10.3%
O=C(O)C1CCCCC1C(=O)Nc1ccc(F)cc1F (centres undefined) 41.3%
O=C(O)C1CCCCC1C(=O)Nc1cccc2ccccc12 (centres undefined) 39.5%
COC(=O)c1ccccc1NC(=O)C1CC=CCC1C(=O)O (centres undefined) 29.7%
O=C(CCC(=O)Nc1ccc(Cl)cc1Cl)NNC(=O)[C@@H]1CCCC[C@@H]1C(=O)O -2.95%
COc1ccc(C(=O)Nc2cccc(-c3nc4ncccc4o3)c2C)cc1OC 2.86%
COc1ccc(Cn2c(CCC(=O)Nc3ccc(C)cc3)nc3cccnc32)cc1 -4.5%
CCOC(=O)C(C(=O)OCC)C1CS(=O)(=O)CC1C(C(=O)OCC)C(=O)OCC (centres undefined) 17%
COc1ccc(CCNC(=O)CC2Nc3ccccc3NC2=O)cc1 (centres undefined) 3.68%
COc1ccccc1NC(=O)NCc1ccco1 4.76%
Cc1cc(=O)[nH]c(SCC(=O)Nc2ccc(Br)cn2)n1 19.5%
O=C(O)C1=C(C(=O)Nc2cc(C(F)(F)F)ccc2Cl)CCCC1 8.32%
O=C(NNC(=O)[C@H]1CC=CC[C@H]1C(=O)O)c1ccc(Cl)cc1Cl 0.37%
O=C(CNC1CC1)Nc1cc(C(F)(F)F)ccc1Cl 1.31%
O=C(O)C1CC=CCC1C(=O)NNc1c(Cl)cc(Cl)cc1Cl (centres undefined) 3.9%
